Tests used:
PEG-3 [1] = target: PEG-3 (UniProt Q6IN02); experiment: Peg3 promoter luciferase inhibitors, potency, dose response, cell-based, HeLa, CREF/GAPDH counter-screen panel (AID 624167); details: CREF/GAPDH counter-screens; HeLa PEG-Prom luciferase reporter, overnight, run 1, dose range 1, at 100 µM (top of the series) unless noted
PEG-3 [2] = target: PEG-3 (UniProt Q6IN02); experiment: as above; details: CREF/GAPDH counter-screens; HeLa PEG-Prom luciferase reporter, overnight, run 2, dose range 1, at 100 µM (top of the series) unless noted
[3] = target: Tumor necrosis factor receptor superfamily member 10B (Homo sapiens) (UniProt O14763); experiment: caspase-8 TRAIL sensitization, hit retest, confirmation, cell-based, NB7+caspase-8, with/without TRAIL, luminescence panel (AID 651596); details: NB7 neuroblastoma + caspase-8, TRAIL sensitization, luminescence viability, with TRAIL, mean of runs, at 10 µM, stronger effect = higher value
[4] = as above; details: NB7 neuroblastoma + caspase-8, without TRAIL, luminescence viability, without TRAIL, mean of runs, at 10 µM
[5] = inhibitors of PAF-induced NFkB signaling in CF airway cells, dose response, cell-based, uHTS hits, panel, cytotoxicity readout (AID 624344); details: CF bronchial epithelial cells, PAF-induced NFkB reporter inhibition, with PAF, run 1; at 79 µM (top of the series) unless noted
[6] = as above; details: CF bronchial epithelial cells, PAF-induced NFkB reporter inhibition, with PAF, run 2; at 79 µM (top of the series) unless noted

Chain of Tumor necrosis factor receptor superfamily member 10B (Homo sapiens) (O14763 whole entry, looked up): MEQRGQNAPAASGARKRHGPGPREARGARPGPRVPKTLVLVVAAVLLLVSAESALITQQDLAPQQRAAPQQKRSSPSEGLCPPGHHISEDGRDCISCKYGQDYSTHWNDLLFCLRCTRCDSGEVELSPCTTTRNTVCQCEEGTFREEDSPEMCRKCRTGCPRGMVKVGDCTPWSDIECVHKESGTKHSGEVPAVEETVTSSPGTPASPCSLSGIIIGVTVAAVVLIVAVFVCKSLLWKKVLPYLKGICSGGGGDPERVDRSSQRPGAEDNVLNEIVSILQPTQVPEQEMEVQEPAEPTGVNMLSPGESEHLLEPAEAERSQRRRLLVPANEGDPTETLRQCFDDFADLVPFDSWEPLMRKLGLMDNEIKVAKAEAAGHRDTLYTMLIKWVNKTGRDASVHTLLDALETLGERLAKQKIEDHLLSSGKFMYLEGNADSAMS
Chain of PEG-3 (Q6IN02 whole entry, looked up): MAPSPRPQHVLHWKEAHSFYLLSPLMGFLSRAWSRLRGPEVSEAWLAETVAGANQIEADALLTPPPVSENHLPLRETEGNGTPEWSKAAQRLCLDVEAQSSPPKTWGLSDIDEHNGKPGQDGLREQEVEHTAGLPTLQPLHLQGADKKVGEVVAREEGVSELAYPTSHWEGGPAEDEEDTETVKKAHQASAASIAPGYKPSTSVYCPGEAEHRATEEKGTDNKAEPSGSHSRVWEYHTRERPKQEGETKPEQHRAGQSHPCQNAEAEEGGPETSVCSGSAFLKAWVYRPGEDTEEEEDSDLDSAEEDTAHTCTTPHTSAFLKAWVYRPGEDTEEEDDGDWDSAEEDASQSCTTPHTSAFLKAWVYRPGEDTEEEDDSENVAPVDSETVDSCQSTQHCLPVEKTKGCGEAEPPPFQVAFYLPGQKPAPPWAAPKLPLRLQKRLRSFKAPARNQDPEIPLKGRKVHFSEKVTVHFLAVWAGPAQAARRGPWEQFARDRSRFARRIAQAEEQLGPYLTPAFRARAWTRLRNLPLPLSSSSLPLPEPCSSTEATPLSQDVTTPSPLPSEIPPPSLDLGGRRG

Row | Structure (SMILES) | inhibition (PEG-3 [1]) | inhibition (PEG-3 [2]) | activity [3] | activity [4] | inhibition [5] | inhibition [6]
1 | CCOc1cccc2sc(N(CCCN(C)C)C(=O)c3ccc(S(=O)(=O)N(C)Cc4ccccc4)cc3)nc12 | 99.3% | 101% | 28.6% | -0.65% | – | –
2 | COc1cc(NC(=O)c2c(F)c(F)c(F)c(F)c2F)c(OC)cc1Cl | 99.8% | 96.5% | 85.1% | 64.5% | – | –
3 | O=C(NC1CCCCC1)C(c1cccnc1)N(C(=O)CCl)c1cccc(Cl)c1 (stereo not given) | 97.7% | 102% | 99.3% | 99.5% | – | –
4 | Cc1ccc(-n2cc(-c3ccccc3)c3c(N4CCOCC4)ncnc32)cc1 | 101% | 102% | – | – | 107% | 101%
5 | CCOc1ccccc1NC(=S)Nc1ccc2cn[nH]c2c1 | – | – | – | – | 104% | 114%
6 | CC(C)CNC(=O)c1coc(=O)c(Br)c1 | – | – | – | – | 86% | 63.6%
7 | O=c1c2ccccc2oc2cc(C#CC3(O)CCCCC3)ccc12 | 102% | 102% | 87.3% | 85.3% | – | –
8 | O=c1[nH]c(C2CCN(S(=O)(=O)c3ccc4c(c3)OCCO4)CC2)nc2c1nnn2Cc1c(F)cccc1Cl | – | – | – | – | 93% | 101%
9 | N/C(=N\OC(=O)c1ccccc1)C(Cc1ccccc1)C(=O)NOC(=O)c1ccccc1 (stereo not given) | 97.4% | 99.1% | 98% | 97.8% | – | –
10 | Cc1[nH]nc2c1-c1nc3ccccc3nc1C(C)(C)C2 | – | – | – | – | 113% | 99.3%
11 | Cc1ccc2sc(N(CCCN(C)C)C(=O)c3ccc(S(=O)(=O)N(C)Cc4ccccc4)cc3)nc2c1C | 102% | 99.1% | 44% | 32.9% | – | –
12 | N/C(=N\OC(=O)c1ccccc1)C(C(=O)NOC(=O)c1ccccc1)C1CCCCC1 (stereo not given) | 98.8% | 102% | 97.6% | 94.9% | – | –

— PubChem BioAssay
